Measurements reported in PubChem BioAssay AID624246 (National Center for Advancing Translational Sciences (NCATS), 2012).
Among all 370,000 compounds or so, about 100 (0.027%) were called active. Entries that show only a call come without a potency. The call rests on the fitted dose curve; in most records, active means well fitted inhibition curve with a large enough effect in the polarisation, with a control signal flat; inconclusive means small, poorly fitted or top-dose-only effect, or effect the other way, or a change in a side signal; inactive means no such curve, though single readings can be large or run the other way; the % refers to the polarisation. Many of the other results were omitted from the sample, so actives are more common in it than they were.
Potency means the concentration at half of the fitted maximal effect.

The molecules below were run against Transcriptional regulator ERG (Homo sapiens) (UniProt P11308) (assay: qHTS for Small Molecule Inhibitors of the ERG Ets/DNA interaction). Conditions: fluorescence polarization, His-ERG Ets domain / labelled DNA; series mostly up to 76.9 µM.
Chain of Transcriptional regulator ERG (Homo sapiens) (P11308 whole entry, looked up, the tested form may be a part): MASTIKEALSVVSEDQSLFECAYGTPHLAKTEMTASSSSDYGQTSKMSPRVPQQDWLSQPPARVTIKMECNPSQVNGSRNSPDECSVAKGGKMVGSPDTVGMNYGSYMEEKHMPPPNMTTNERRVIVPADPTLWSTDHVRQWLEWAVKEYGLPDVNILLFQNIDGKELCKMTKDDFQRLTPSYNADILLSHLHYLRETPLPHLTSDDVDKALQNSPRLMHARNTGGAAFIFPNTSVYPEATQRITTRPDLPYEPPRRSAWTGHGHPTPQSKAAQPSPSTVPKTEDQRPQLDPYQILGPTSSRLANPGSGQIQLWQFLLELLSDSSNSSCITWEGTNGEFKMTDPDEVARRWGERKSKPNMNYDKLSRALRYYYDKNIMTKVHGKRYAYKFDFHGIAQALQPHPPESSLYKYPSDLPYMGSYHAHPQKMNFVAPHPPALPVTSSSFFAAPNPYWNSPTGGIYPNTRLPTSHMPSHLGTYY
Excerpt: The Ets family of proteins is a family of ~30 conserved transcription factors defined by the presence of an ~85 amino acid domain referred to as the Ets domain, which mediates sequence-specific DNA binding to a core DNA element GGAA/T.The Ets family member ERG has been linked to several neoplasms. […] More extensive studies of the effects of over-expression of ERG in prostate cells have recently been carried out and have shown that over-expression of ERG results in increased invasion. […] We will carry out a high throughout screen to identify inhibitors of the interaction between ERG and DNA using a fluorescence polarization (FP) assay with a His-tagged ERG Ets domain and fluorescently-labeled DNA probes to develop small molecule inhibitors of this interaction as probes to test this hypothesis and lay the groundwork for the development of targeted therapies against ERG. NIH Molecular Libraries Probe Production Network [MLPCN] NIH Chemical Genomics Center [NCGC] Grant: NS066464 PI Name: John Bushweller, University of Virgina
1.5 ul of protein solution (1 uM ERG domain in 300mM KCl, 50mM Tris-HCl, 1mM EDTA, 1mM DTT, pH 7.5); 20 nl Control plate and compound library plate; 1.5 ul mixture of 5 nM Fluorescein-DNA and 100nM Texas-615-DNA solution in same buffer as above solution; measure fluorescence polarization sequentially for fluorescein (Excitation = 480 nm, Emission = 535s, 535p nm) and Texas red (Excitation = 555 nm, Emission = 632s, 632p nm).
`Cc1cc(C)cc(OCC(=O)Nc2nc(-c3ccc(F)cc3)ns2)c1` was tested, and the Potency was “inactive”.
In the case of `Cc1ccc(-c2cc(C(F)(F)F)c(C#N)c(SCC(=O)Nc3ccccc3)n2)cc1`, the Potency is reported as “inactive”.
In the case of `CCN(CC)CCCC(C)n1c2nc(=O)[nH]c(=O)c-2nc2cc(Cl)ccc21` (configuration not stated), the Potency is reported as 35.5 µM (active).
For `CSc1ncc(Cl)c(C(=O)Nc2ccc(S(=O)(=O)N3CCCC(C)C3)cc2)n1` (configuration not stated), the Potency was “inactive”.
`COc1cc(NC(=O)Cn2c(=O)n(Cc3ccco3)c(=O)c3oc4ccccc4c32)cc(OC)c1` was tested, and the Potency was “inactive”.
In the case of `Cc1ccc(-n2ncc(C(=O)N(C)Cc3ccccc3)c2-n2cccc2)cc1`, the Potency is reported as “inactive”.
In the case of `CCCn1c2ccccc2c2cnn(CC(=O)N3CCCC(C(=O)OCC)C3)c(=O)c21` (configuration not stated), the Potency is reported as “inactive”.
`Cc1cc(N2CCCC2)ccc1NC(=O)COc1ccc(Cl)cc1` was tested, and the Potency was “inactive”.
In the case of `CCc1cccc(C)c1NS(=O)(=O)c1ccc(-c2cc(C)no2)s1`, the Potency is reported as “inactive”.
`Cc1nn(CC(=O)O)c(=O)c2cc3cc(F)ccc3n12` was tested, and the Potency was “inactive”.
For `Cc1ccccc1OCCSc1nc2ccc(NC(=O)c3ccco3)cc2s1`, the Potency was “inactive”.
For `CCc1ccc(S(=O)(=O)c2nnn3c2nc(N2CCN(CC)CC2)c2sccc23)cc1`, the Potency was “inactive”.
With `CCN(CCCNC(=O)Cn1ncc2c3ccccc3n(C)c2c1=O)Cc1ccccc1` the Potency was “inactive”.
In the case of `COc1cccc(Cn2c(CNS(=O)(=O)c3ccc(Cl)s3)nc3cccnc32)c1`, the Potency is reported as “inactive”.
With `Cc1ccc(C(=O)N2CCc3cc(CNC(=O)c4ccc(Br)cc4)ccc32)cc1` the Potency was “inactive”.
In the case of `CC(=O)Nc1ccc(NC(=O)c2cc3sccc3n2Cc2ccc(F)cc2)cc1`, the Potency is reported as “inactive”.
With `O=C(CCc1ccccc1)NCc1ccc2c(c1)CCN2C(=O)c1ccccc1` the Potency was “inactive”.
In the case of `Cc1ccc(NC(=O)c2nc(S(=O)(=O)Cc3cccc(C)c3)ncc2Cl)cc1`, the Potency is reported as “inactive”.
In the case of `CCOC(=O)c1cccc(NC(=O)C(Cc2ccccc2)NS(=O)(=O)c2cccc3nsnc23)c1` (configuration not stated), the Potency is reported as “inactive”.
In the case of `COc1ccc(-c2nc(CS(=O)CC(=O)NCc3cccnc3)c(C)o2)cc1OC` (configuration not stated), the Potency is reported as “inactive”.
With `CC(=O)Nc1cccc(NC(=O)CSc2nccn2Cc2ccc3c(c2)OCO3)c1` the Potency was “inactive”.
`CCc1ccccc1N(C)C(=O)C1CCCN(c2ncnc3onc(-c4ccc(F)cc4)c23)C1` (configuration not stated) was tested, and the Potency was “inactive”.
`COc1ccc(C(=O)NCC(c2ccc(N(C)C)cc2)N2CCc3ccccc32)c(OC)c1` (configuration not stated) was tested, and the Potency was “inactive”.
In the case of `O=C(CSc1nc(Nc2ccc(F)c(F)c2)c2ccccc2n1)c1ccc(Cl)cc1`, the Potency is reported as “inactive”.
With `CC(=O)c1c(C)n(S(=O)(=O)c2ccc(Cl)cc2)c2ccc(NS(=O)(=O)c3ccc(Cl)cc3)cc12` the Potency was “inactive”.
For `CCc1ccc(CN(Cc2ccco2)C(=O)c2ccccc2Cl)cc1`, the Potency was “inactive”.
`Cc1ccc(NC(=O)CSc2nc3c(c(=O)[nH]2)CN(Cc2ccc4c(c2)OCO4)CC3)cc1C` was tested, and the Potency was “inactive”.
For `Cc1nnc(N2CCC(C(=O)Nc3ccc(F)cc3)CC2)c2nn(-c3ccc(Cl)cc3)c(C)c12`, the Potency was “inactive”.
For `O=C(NCCc1ccc(Cl)cc1)c1ccc2nc(CCc3ccccc3)oc2c1`, the Potency was “inactive”.
In the case of `CCc1nnc2c3ccccc3nc(N3CCN(c4ccc(C)cc4C)CC3)n12`, the Potency is reported as “inactive”.
`COc1ccc(OCC(=O)Nc2cccc(C(=O)OCc3cc(=O)n4nc(C)sc4n3)c2)cc1` was tested, and the Potency was “inactive”.
`COc1ccc(NC(C)=O)cc1NC(=O)CN1CCN(c2ccc(F)cc2)CC1` was tested, and the Potency was “inactive”.
For `Cc1ccc(-c2nnc(Nc3ccc(OCC(N)=O)cc3)c3ccccc23)cc1S(=O)(=O)NCC1CCCO1` (configuration not stated), the Potency was “inactive”.
For `Cc1ccccc1-c1nc(CS(=O)(=O)CC(=O)Nc2cc(Cl)cc(Cl)c2)c(C)o1`, the Potency was “inactive”.
For `CCCn1c(NCc2ccccc2F)nc2ccccc21`, the Potency was “inactive”.
`CCc1ccccc1NC(=O)c1sc2nc3c(cc2c1N)CN(Cc1ccccc1)CC3` was tested, and the Potency was “inactive”.
In the case of `CC(C)c1ccc(NC(=O)CN(C)S(=O)(=O)c2ccc3c(c2)c(=O)n(C)c(=O)n3C)cc1`, the Potency is reported as “inactive”.
In the case of `COc1cccc(-c2nc(CS(=O)(=O)CC(=O)N3CCN(c4cc(C)ccc4C)CC3)c(C)o2)c1`, the Potency is reported as “inactive”.
In the case of `Cc1cc(C)nc(NS(=O)(=O)c2ccc(NC(=O)c3cc(=O)c4ccc(C)c(C)c4o3)cc2)n1`, the Potency is reported as “inactive”.
For `Cc1c(NC(=O)Nc2ccc(F)c(Cl)c2)c(=O)n(-c2ccccc2)n1C`, the Potency was “inactive”.
In the case of `Cc1cc(C(=O)COC(=O)CNC(=O)c2ccc(F)cc2)c(C)n1Cc1ccco1`, the Potency is reported as “inactive”.
`COCCn1c(C)cc(C(=O)COC(=O)CNC(=O)c2ccco2)c1C` was tested, and the Potency was 7.94 µM (active).
With `CCC(=O)N1CCc2cc(S(=O)(=O)NCCC(=O)Nc3cccc(C)c3C)ccc21` the Potency was “inactive”.
For `Cc1cccc(NC(=O)CSc2nnc(CNC(=O)c3cccc(C)c3)n2-c2ccccc2)c1`, the Potency was “inactive”.
`CSc1nc(Nc2ccc(F)cc2)cc(-c2ccccc2)n1` was tested, and the Potency was “inactive”.
`Cc1nnc(NC(=O)CSc2nc3c([nH]c4ccccc43)c(=O)n2-c2cccc(Cl)c2)s1` was tested, and the Potency was “inactive”.
For `Cc1cccc(NC(c2cccc(F)c2)c2ccc3ccc(C)nc3c2O)n1` (configuration not stated), the Potency was “inactive”.
In the case of `CC(C)CCNC(=O)CSc1nc2ccccc2nc1Cc1ccc(Cl)cc1`, the Potency is reported as “inactive”.
`Cc1cc(O)c(C(c2ccccc2)N2CCN(c3ccccc3F)CC2)c(=O)n1Cc1ccco1` (configuration not stated) was tested, and the Potency was “inactive”.
With `COc1ccc(-c2cccc(NS(=O)(=O)c3cc(C)c(OC)c(C)c3C)c2)nn1` the Potency was “inactive”.
In the case of `COc1ccc(NC(=O)CSc2nccn2C2CCCC2)cc1OC`, the Potency is reported as “inactive”.
For `Cc1cccc(C(=O)Nc2ccc(S(=O)(=O)N3CCCCC3c3cccnc3)cc2)c1` (configuration not stated), the Potency was “inactive”.
